This is an account of results in PubChem BioAssay (EPA / NIEHS).

For test [1], the target named is Luciferin 4-monooxygenase (Photinus pyralis) (UniProt P08659). Kind of test: CCTE_Simmons_QuantiLum_inhib_2: CCTE's Firefly Luciferase Inhibition Assay, Simmons Lab (AID 2283767).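 As to AC50: potency for inhibitors that lower luciferase luminescence relative to DMSO.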 An outline of the steps: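 Luminescence loss relative to DMSO vehicle defines inhibition; detection reagent containing 150 uM D-luciferin and 147 uM dATP (final, pH 7.8) is injected immediately before each read. Enzyme is preincubated with an 8-point titration (5 nM–87.5 uM final) for 30 min at 37C.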

A short description of test [2]: ACEA_AR_agonist_AUC_viability: ACEA Biosciences xCELLigence Real-Time Cell Analysis on Androgen Receptor Agonism for Viability (AID 2283775).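 As to AC50: viability read 80 hours after compound addition.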 An outline of the steps:
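Real-time impedance tracking of 22Rv1 growth, readings every 5 min for 5 h then hourly; area-under-curve viability endpoint at 80 hours, relative to DMSO. Compounds at eight concentrations, 1:4 steps, top 100 uM, n = 2.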

Test [3] is described as follows: ACEA_AR_antagonist_AUC_viability: ACEA Biosciences xCELLigence Real-Time Cell Analysis on Androgen Receptor Antagonism for Viability (AID 2283776).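 Also: hits lower the growth signal relative to DMSO meaning cytotoxicity.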 An outline of the steps:
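22Rv1 human prostate cancer cells were seeded on electrode plates, monitored overnight, then exposed to eight 1:4 dilutions from 100 uM final. Impedance-based growth kinetics at 80 h gave an AUC viability endpoint normalized to DMSO.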

Test [4] is described as follows: ACEA_ER_AUC_viability: ACEA Biosciences xCELLigence Real-Time Cell Analysis on Estrogen Receptor Agonism for Viability (AID 2283782).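 Also: continuous compound exposure with impedance area under curve over 80 h; hit means loss of impedance signal meaning reduced cell growth or viability.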 The procedure, abridged:
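T47D cells preconditioned in phenol red-free RPMI with charcoal-stripped FBS, then dosed with 8-point 1:4 series from 100 uM (up to 0.5% DMSO). Impedance monitored up to ~80 h; area-under-curve loss versus DMSO taken as viability.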

The nature of test [5]: STM_H9_NormalizedViability: Cytotoxicity Assessment at 120 hours in the Stemina devTOX quickPredict H9 human embryonic stem cell (hESC)-based Assay (AID 2283784). The procedure, abridged:
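Pluripotent H9 cells dosed, fresh medium plus compound q24h → cell layer read by CellTiter-Fluor → RFU blank-corrected, normalized to DMSO 0.1% mean. Loss-of-signal fit, DMSO as baseline.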

In the next test the target is AR (gene 367) (UniProt P10275). The test can be described thus: ACEA_AR_agonist_80hr: ACEA Biosciences xCELLigence Real-Time Cell Analysis on Androgen Receptor Agonism for Proliferation (AID 2283783).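 Also: hits increase impedance growth signal above DMSO baseline.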 The procedure, abridged:
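Proliferation of 22Rv1 prostate cancer cells tracked by electrical impedance, endpoint taken at 80 hours after dosing. Eight-point 1:4 dilutions from 100 uM maximum final, duplicate; testosterone and MG132 as positive controls, assay media as negative.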

Test [6] concerns chicken Androgen Receptor (AR), gene 422165. Kind of test: ATG_chAR_XSP1: Attagene TRANS-FACTORIAL Multi-Species (XSP1) HepG2 Assay for chicken Androgen Receptor (AR) (AID 2283768). The procedure, abridged: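 HepG2 cells transiently transfected with multiplexed GAL4-UAS reporter units expressing chimeric chicken AR-Gal4; 3 nM 6-alpha-fluorotestosterone for partial AR stimulation; 24 h after dosing, reporter mRNA by RT-PCR and capillary electrophoresis, gain-of-signal versus DMSO.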

For test [7], the target named is zebrafish Estrogen Receptor (ESR1), esr1 (gene 259252) (UniProt P57717). Kind of test: ATG_zfER1_XSP1: Attagene TRANS-FACTORIAL Multi-Species (XSP1) HepG2 Assay for zebrafish Estrogen Receptor (ESR1) (AID 2283772). An outline of the steps: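 Trans-activation readout: transfected zebrafish ER-Gal4 drives a UAS reporter in human HepG2 liver cells. After 24 h compound exposure (medium containing 3 nM 6-alpha-fluorotestosterone), induced reporter transcripts were quantified by RT-PCR with capillary electrophoresis, relative to DMSO.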

The test system of test [8] is zebrafish Estrogen Receptor (ESR2B), gene 317733. Kind of test: ATG_zfER2b_XSP1: Attagene TRANS-FACTORIAL Multi-Species (XSP1) HepG2 Assay for zebrafish Estrogen Receptor (ESR2B) (AID 2283773). An outline of the steps: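 HepG2 cells transiently transfected with GAL4-UAS reporter units for chimeric zebrafish ER2b-Gal4, with 3 nM 6-alpha-fluorotestosterone present; reporter mRNA measured 24 h after dosing by RT-PCR and capillary electrophoresis, gain versus DMSO.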

Test [9] has as its system frog Estrogen Receptor (ESR2), gene 100174814. Kind of test: ATG_frER2_XSP1: Attagene TRANS-FACTORIAL Multi-Species (XSP1) HepG2 Assay for frog Estrogen Receptor (ESR2) (AID 2283774). The procedure, abridged: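 HepG2 cells transiently transfected with GAL4-UAS reporter units expressing chimeric frog ER-Gal4; 3 nM 6-alpha-fluorotestosterone present. After 24 h dosing, reporter mRNA quantified by RT-PCR and capillary electrophoresis; gain-of-signal fitted relative to DMSO.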

In test [10] the test system is frog Estrogen Receptor (ESR1), gene 398734. The test can be described thus: ATG_frER1_XSP1: Attagene TRANS-FACTORIAL Multi-Species (XSP1) HepG2 Assay for frog Estrogen Receptor (ESR1) (AID 2283777). The procedure, abridged:
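HepG2 cells transiently transfected with frog ER–GAL4 chimera and GAL4-UAS reporter, with 3 nM 6-alpha-fluorotestosterone present; 24 h dosing, reporter mRNA quantified by RT-PCR and capillary electrophoresis, gain of signal versus DMSO.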

Test [11] relates to zebrafish Estrogen Receptor (ESR2A), gene 317734. The test can be described thus: ATG_zfER2a_XSP1: Attagene TRANS-FACTORIAL Multi-Species (XSP1) HepG2 Assay for zebrafish Estrogen Receptor (ESR2A) (AID 2283778). An outline of the steps:
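HepG2 cells transiently transfected with GAL4-UAS reporter units driven by a zebrafish ESR2A–Gal4 chimera; 24 h compound exposure with 3 nM 6-alpha-fluorotestosterone present. Reporter mRNA measured by RT-PCR with fluorescent capillary electrophoresis, fitted positive versus DMSO.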

In test [12] the target is chicken Estrogen Receptor (ESR1), ESR1 (gene 396099) (UniProt P06212). Kind of test: ATG_chERa_XSP1: Attagene TRANS-FACTORIAL Multi-Species (XSP1) HepG2 Assay for chicken Estrogen Receptor (ESR1) (AID 2283779). The procedure, abridged:
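HepG2 cells transiently transfected with GAL4-UAS reporter units for chimeric chicken ERα-Gal4, dosed 24 h with 3 nM 6-alpha-fluorotestosterone present. Reporter mRNA by RT-PCR and capillary electrophoresis; gain-of-signal fit versus DMSO.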

In test [13] the target is Estrogen receptor (Homo sapiens) (UniProt P03372). Kind of test: ATG_hERa_XSP1: Attagene TRANS-FACTORIAL Multi-Species (XSP1) HepG2 Assay for human Estrogen Receptor (ESR1) (AID 2283780). An outline of the steps: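 HepG2 cells transiently transfected with GAL4-UAS reporter units and chimeric NR-Gal4 constructs; 24 h after dosing, reporter mRNA quantified by RT-PCR and capillary electrophoresis. Medium contained 3 nM 6-alpha-fluorotestosterone; activity fitted as gain-of-signal versus DMSO.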

Test [14] relates to turtle Estrogen Receptor (ESR1), gene 101933533. The test can be described thus: ATG_trERa_XSP1: Attagene TRANS-FACTORIAL Multi-Species (XSP1) HepG2 Assay for turtle Estrogen Receptor (ESR1) (AID 2283781). The procedure, abridged: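 Turtle ERa as a GAL4 chimera in transiently transfected HepG2 cells; reporter mRNA quantified 24 h after dosing by RT-PCR and capillary electrophoresis. 3 nM 6-alpha-fluorotestosterone present; gain of signal versus DMSO.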

Test [15] has as its system turtle Androgen Receptor (AR), gene 101947425. Kind of test: ATG_trAR_XSP1: Attagene TRANS-FACTORIAL Multi-Species (XSP1) HepG2 Assay for turtle Androgen Receptor (AR) (AID 2283786). The procedure, abridged: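 HepG2 cells transiently transfected with a turtle AR–GAL4 chimera and GAL4-UAS reporter, co-treated with 3 nM 6-alpha-fluorotestosterone for partial stimulation. Reporter mRNA is quantified at 24 h by RT-PCR and capillary electrophoresis, gain-of-signal versus DMSO.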

Results filed as inconclusive are left out. Active and inactive are the calls of the source. The calls were made as follows: active = hit-call score of the fitted dose curve at least 0.9, where 1 is the maximum; inconclusive = response in the unintended direction; inactive = score below 0.9.

Luciferin 4-monooxygenase (Photinus pyralis), sequence (P08659 whole entry, looked up): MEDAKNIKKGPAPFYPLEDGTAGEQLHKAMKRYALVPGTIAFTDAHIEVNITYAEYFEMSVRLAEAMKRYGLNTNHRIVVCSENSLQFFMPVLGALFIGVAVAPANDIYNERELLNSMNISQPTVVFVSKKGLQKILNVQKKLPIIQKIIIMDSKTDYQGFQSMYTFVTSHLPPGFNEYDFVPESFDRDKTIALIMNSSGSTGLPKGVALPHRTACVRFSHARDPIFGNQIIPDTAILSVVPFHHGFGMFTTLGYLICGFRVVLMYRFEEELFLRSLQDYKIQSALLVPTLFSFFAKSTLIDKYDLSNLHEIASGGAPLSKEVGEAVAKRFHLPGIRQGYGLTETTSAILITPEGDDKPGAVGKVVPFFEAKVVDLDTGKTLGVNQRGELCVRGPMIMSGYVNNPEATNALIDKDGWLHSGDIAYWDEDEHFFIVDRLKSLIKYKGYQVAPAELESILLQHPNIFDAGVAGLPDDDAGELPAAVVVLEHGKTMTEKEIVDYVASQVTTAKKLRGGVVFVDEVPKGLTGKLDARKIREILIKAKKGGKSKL
AR (gene 367), sequence (P10275 whole entry, looked up): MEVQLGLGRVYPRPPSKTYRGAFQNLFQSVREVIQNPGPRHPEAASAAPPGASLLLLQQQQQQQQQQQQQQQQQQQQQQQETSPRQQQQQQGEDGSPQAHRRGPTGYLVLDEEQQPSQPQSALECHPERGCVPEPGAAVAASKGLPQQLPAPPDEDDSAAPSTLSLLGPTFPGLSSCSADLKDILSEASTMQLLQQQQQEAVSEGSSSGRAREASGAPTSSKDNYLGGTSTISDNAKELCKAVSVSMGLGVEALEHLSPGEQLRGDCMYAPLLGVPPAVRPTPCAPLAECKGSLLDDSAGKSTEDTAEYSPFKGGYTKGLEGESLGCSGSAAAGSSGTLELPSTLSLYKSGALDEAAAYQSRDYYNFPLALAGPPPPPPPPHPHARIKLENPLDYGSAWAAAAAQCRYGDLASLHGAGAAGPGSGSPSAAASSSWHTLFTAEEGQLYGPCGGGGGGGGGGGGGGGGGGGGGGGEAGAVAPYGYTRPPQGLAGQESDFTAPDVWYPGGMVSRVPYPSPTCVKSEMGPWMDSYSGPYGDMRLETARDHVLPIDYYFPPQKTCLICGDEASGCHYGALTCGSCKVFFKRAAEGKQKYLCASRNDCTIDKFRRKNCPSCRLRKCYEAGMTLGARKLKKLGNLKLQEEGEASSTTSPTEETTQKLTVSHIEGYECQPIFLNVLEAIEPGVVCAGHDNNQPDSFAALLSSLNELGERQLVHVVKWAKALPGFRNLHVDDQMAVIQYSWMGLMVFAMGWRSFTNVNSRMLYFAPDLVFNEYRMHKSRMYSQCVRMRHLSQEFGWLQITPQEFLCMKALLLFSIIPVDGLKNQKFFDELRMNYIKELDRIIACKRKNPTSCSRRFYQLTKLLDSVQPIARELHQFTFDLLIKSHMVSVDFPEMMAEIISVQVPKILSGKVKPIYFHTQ
chicken Estrogen Receptor (ESR1), ESR1 (gene 396099), sequence (P06212 whole entry, looked up, the tested form may be a part): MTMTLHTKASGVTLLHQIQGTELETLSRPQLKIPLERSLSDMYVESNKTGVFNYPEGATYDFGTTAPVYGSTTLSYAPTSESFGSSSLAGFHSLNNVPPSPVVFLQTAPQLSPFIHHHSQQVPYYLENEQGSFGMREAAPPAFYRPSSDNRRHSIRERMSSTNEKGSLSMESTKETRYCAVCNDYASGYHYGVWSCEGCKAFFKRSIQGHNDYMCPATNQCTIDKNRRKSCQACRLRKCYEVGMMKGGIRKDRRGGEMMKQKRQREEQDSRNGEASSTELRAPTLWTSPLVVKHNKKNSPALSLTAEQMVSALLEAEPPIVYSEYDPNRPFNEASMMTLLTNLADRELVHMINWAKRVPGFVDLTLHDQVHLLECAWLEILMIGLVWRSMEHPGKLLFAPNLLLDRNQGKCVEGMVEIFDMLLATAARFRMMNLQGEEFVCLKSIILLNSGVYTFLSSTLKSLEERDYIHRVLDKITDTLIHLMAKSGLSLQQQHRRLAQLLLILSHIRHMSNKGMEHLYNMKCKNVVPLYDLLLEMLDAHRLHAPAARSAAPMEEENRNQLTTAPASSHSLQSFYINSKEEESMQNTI
zebrafish Estrogen Receptor (ESR1), esr1 (gene 259252), sequence (P57717 whole entry, looked up, the tested form may be a part): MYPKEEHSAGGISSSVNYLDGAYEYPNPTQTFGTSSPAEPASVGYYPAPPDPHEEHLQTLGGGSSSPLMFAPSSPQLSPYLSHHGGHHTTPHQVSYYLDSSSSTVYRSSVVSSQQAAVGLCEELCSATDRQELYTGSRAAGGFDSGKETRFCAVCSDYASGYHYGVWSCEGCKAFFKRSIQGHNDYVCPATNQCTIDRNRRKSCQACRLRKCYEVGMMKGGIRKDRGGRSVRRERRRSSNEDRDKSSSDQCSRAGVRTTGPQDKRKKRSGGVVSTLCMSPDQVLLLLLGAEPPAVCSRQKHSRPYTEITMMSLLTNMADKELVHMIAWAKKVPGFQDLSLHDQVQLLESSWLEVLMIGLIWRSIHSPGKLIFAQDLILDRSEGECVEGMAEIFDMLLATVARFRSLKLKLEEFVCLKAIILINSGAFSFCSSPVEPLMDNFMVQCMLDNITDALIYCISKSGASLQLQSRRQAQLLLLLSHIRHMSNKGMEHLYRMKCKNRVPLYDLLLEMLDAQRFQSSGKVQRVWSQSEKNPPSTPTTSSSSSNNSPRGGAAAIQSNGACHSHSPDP
Estrogen receptor (Homo sapiens), sequence (P03372 whole entry, looked up, the tested form may be a part): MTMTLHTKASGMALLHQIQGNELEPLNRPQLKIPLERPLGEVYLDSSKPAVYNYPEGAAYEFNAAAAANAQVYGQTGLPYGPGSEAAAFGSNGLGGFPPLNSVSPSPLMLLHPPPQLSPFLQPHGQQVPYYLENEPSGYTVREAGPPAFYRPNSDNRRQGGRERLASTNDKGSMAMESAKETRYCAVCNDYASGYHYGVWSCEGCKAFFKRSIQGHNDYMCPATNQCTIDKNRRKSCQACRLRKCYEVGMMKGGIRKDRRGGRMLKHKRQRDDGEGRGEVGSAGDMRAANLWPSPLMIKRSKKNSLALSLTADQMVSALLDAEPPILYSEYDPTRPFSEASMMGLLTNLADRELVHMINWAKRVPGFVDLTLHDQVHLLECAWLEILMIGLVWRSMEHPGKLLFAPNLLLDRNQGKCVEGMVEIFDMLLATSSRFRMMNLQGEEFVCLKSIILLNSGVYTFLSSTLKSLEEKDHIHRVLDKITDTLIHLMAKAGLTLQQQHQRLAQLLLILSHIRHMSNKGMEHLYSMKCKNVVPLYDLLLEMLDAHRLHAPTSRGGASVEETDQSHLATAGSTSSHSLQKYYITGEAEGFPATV

A word on the AC50: it is the midpoint of the concentration-response curve, whichever way the signal moves. Regarding `OC12N=C(c3ccccc3)SC1Cc1cc(Cl)ccc12` (configuration not stated), the AC50 is 17.1 µM (active) in [1], 83.3 µM (active) in test [2] and 76.2 µM (active) in [3].

Take `CCCCOC(=O)CC(CC(=O)OCCCC)(OC(C)=O)C(=O)OCCCC`: the molecule was classed as inactive in test [2] and in test [3].

In the case of `CCCCCCCCOc1ccc(C(=O)c2ccccc2)c(O)c1`, the AC50 was 68.2 µM (active) in test [2] and 13.7 µM (active) in test [3]. The outcome in test [4] was inactive.

`Oc1ccccc1`: the molecule was classed as inactive in test [1], in [2], in test [3] and in [4].

As for `CN(C[C@@H](CC[N+]12CCC(C3CCCCC3)(CC1)CC2)c1ccc(Cl)c(Cl)c1)C(=O)c1cc(C(F)(F)F)cc(C(F)(F)F)c1`, the molecule was classed as inactive in test [1]. The half-maximal activity concentration (AC50) in [2] is 5.81 µM (active); in [3], 5.8 µM (active); in test [4], 10.6 µM (active); in test [5] it was 16.4 µM (active).

With `CCCOC(=O)c1cc(O)c(O)c(O)c1`, the molecule was classed as inactive in test [1] and in [4]. The results for the AC50 in test [2] and in test [3] were 50 µM (active) and 31.4 µM (active), respectively.

Consider `CCCCCCCCCCCCO`, for which the molecule was classed as inactive in test [2] and in [3]. Moreover, in [4], the AC50 was 68.3 µM (active).

In the case of `O=C1c2ccccc2C(=O)N1CCc1noc(-c2ccc(CN3CCCCCC3)s2)n1`, the AC50 in test [2] was 13.2 µM (active); in [3], 6.41 µM (active).

Consider `CC(C)(C)c1cc(/C=C2\SC(N)=NC2=O)cc(C(C)(C)C)c1O`, for which the call in test [1] and in [5] was inactive. For the same molecule, the AC50 in [2] is 13.5 µM (active); in [3], 15.2 µM (active); in test [4], 31.6 µM (active).

Turning to `O=c1c(-c2ccc(O)cc2)coc2cc(O)cc(O)c12`, the AC50 in test [1] was 7.86 µM (active); in [2], 62.9 µM (active); in [3] it was 28.8 µM (active); in test [5] it was 83.2 µM (active). Further, in the test with AR (gene 367), the result was inactive.

As for `CC(C)(O)c1ccc(CNC(=O)c2cccnc2Oc2ccc3nonc3c2)cc1`, the molecule was called inactive in test [2], in [3] and in test [4].

With `CCN(Cc1cccc(S(=O)(=O)O)c1)c1ccc(C(=C2C=CC(=[N+](CC)Cc3cccc(S(=O)(=O)O)c3)C=C2)c2ccccc2S(=O)(=O)[O-])cc1`, in test [1], the AC50 was 15.8 µM (active). For the same molecule, the outcome in test [3] and in [4] was inactive.

Consider `COc1cc(C(=O)NC2CCN(C)CC2)ccc1Nc1ncc2c(n1)N(C1CCCC1)CC(F)(F)C(=O)N2C`, for which the outcome (in [1]; with AR (gene 367)) was inactive. The AC50 in test [2] is 0.00301 µM (active); in test [3], 0.00297 µM (active); in test [5] it was 0.0449 µM (active).

For the molecule `Cc1c2ccccc2c(C)c2c1ccc1ccccc12`, the call in test [1], in [5] and in test [15] was inactive. Moreover, the AC50 is 8.7 µM (active) in [6]; 9.59 µM (active) in test [7]; 16.9 µM (active) in test [8]; 9 µM (active) in test [9]; 50 µM (active) in test [2]; 41.1 µM (active) in [3]. Further, the AC50 was 5.91 µM (active) in test [10]; 15.7 µM (active) in test [11]; 5.86 µM (active) in test [12]; 3.92 µM (active) in [13]; 15.7 µM (active) in test [14]; 20.1 µM (active) in [4].
